# From PubChem BioAssay
# In the library only some 3.6% were active in any assay of this set; here they are far more common.
# APOBEC3G inh – APOBEC3G (human) deaminase inhibition; recombinant A3G, ssDNA deamination FAM/TAMRA fluorescence; inhibition, % at 20 µM; 330,000 tested, 0.28% active; AID 493012;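 active = inhibition of at least 40% at 20 µM, with no more than 30% in the related APOBEC3A deaminase screen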
# Target sequence (Q9HC16 whole entry, looked up): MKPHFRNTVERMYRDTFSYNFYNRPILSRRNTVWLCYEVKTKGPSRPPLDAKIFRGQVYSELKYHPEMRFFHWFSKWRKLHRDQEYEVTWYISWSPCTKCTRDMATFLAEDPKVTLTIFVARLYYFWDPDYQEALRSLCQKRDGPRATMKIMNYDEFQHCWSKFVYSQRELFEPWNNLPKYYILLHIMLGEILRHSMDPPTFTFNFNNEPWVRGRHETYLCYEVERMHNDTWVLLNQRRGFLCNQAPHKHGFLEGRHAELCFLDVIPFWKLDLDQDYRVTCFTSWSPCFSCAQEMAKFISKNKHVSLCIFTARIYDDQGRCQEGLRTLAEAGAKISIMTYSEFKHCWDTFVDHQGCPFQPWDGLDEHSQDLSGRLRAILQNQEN
# PHOSPHO1 inh – inhibitors of human PHOSPHO1 phosphatase. Q8TCT1. recombinant PHOSPHO1, absorbance phosphatase assay. inhibition, % at 13.3 µM. 290,000 tested, 1.1% active. AID 1565; in the data active = inhibition above about 60%
# Target sequence (Q8TCT1 whole entry, looked up): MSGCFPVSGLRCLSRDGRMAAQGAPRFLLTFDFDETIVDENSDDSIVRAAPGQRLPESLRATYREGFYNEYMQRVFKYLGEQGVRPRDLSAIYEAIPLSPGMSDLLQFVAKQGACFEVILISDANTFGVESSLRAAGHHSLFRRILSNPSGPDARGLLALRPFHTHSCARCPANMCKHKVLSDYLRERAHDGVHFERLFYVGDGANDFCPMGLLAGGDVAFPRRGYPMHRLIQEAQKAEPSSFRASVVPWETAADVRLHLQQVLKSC
# esBAF inh – SWI/SNF esBAF complex inhibition. mouse ES cells, Bmi1-luciferase knock-in reporter, 24 h; 100% = twice the neutral-well signal. reporter increase, % at 12.5 µM. 350,000 tested, 2% active. AID 602393; in the data active = activation above about 40%; inconclusive = no clear call, values can overlap the other calls;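 also: a rise in the Bmi1 reporter signal indicates esBAF inhibition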
# APOBEC3A inh – blocks human APOBEC3A ssDNA deamination; recombinant A3A, FAM/TAMRA ssDNA deamination fluorescence; 330,000 tested, 0.41% active; AID 493011; inhibition, % at 20 µM; P31941;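 active = at least 40% inhibition at 20 µM here, with at most 30% in a related deaminase screen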
# Wnt bcat act – activates Wnt/beta-catenin signaling in a reporter cell assay; activator, plate reader; activation, % at 9.35 µM; 300,000 tested, 1.2% active; AID 743398; in the data active = activation above about 30%, passing the limit was not always enough; inconclusive = no clear call, values can overlap the other calls
# MITF act – increases MITF-driven TRPM1 promoter luciferase signal | SK-MEL-5 TRPM1-promoter luciferase, 24 h; % of positive control, neutral wells = 0 | activation, % at 12.5 µM | 300,000 tested, 0.75% active | AID 588334;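 active = mean activation of at least 80% with every replicate also reaching 80%; inconclusive = mean reaches 80% but some replicate falls short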
# A3A conf – APOBEC3A (human) deaminase inhibition, confirmed. shares compounds with APOBEC3A inh. recombinant A3A, ssDNA deaminase UDG fluorescence assay. inhibition, % at 20 µM. 1,400 tested, 63% active. AID 493151;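 active = inhibition reaching a set limit, 80% of the first screen's cutoff, at 20 µM in any replicate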
# UDG A3A counter – UDG inhibition in APOBEC3A counter-screen; 1,000 tested, under 10 active; UDG counterscreen, FAM/TAMRA uracil oligo fluorescence; shares compounds with APOBEC3A inh; inhibition, % at 20 µM; call rule not given here
# Hits are given with their value; – = inactive; ? = inconclusive; · = no result shown.
SMILES,APOBEC3G inh,PHOSPHO1 inh,esBAF inh,APOBEC3A inh,Wnt bcat act,MITF act,A3A conf,UDG A3A counter
O=C(c1ccccc1)c1coc2c1C(=O)c1ccccc1C2=O,–,–,·,–,–,–,·,·
Cc1cccc(NC(=O)CSc2ccc(C(N)=O)cc2[N+](=O)[O-])c1C,–,–,·,44,–,–,–,·
CC(NC(=O)CSc1nnc(CC(=O)Nc2ccc(Cl)c(Cl)c2)n1C)c1ccccc1 (stereo not drawn),–,95,–,47,–,·,48,·
Cc1nc(NC(=O)c2ccc(F)cc2)nc2cc3c(cc12)OCO3,–,–,–,–,·,–,·,·
CCN1CCN(c2ccc(S(=O)(=O)N3CCCCC3)cc2NC(=O)COc2cc(C)ccc2Cl)CC1,–,·,–,57,·,–,73,–
O=C(O)c1ccc2c(c1)OCCCO2,–,–,–,–,–,–,·,·
CCCC#Cc1ccc2c(c1)O[C@H](CN(C)Cc1ccccc1)[C@@H](C)CN([C@H](C)CO)S2(=O)=O,·,·,–,·,·,·,·,·
C[C@H](CO)N1C[C@H](C)[C@@H](CN(C)Cc2ccc(Oc3ccccc3)cc2)Oc2ccc(NC(=O)CCCN(C)C)cc2C1=O,·,·,–,·,·,·,·,·
C[n+]1ccccc1/C=C1\Sc2ccccc2N1CCO,–,–,–,98,–,–,92,–
Cc1ccc2c(c1)S/C(=C/c1ccc[n+](CCO)c1)N2C,–,–,–,56,–,–,88,–
CO[C@H]1CN(C)C(=O)c2cc(NC(=O)C3CCC3)ccc2OC[C@H](C)N(C(=O)NC(C)C)C[C@H]1C,·,·,–,·,·,·,·,·
COC(=O)C[C@@H]1CC[C@H]2[C@@H](COC[C@@H](O)CN2S(=O)(=O)c2ccccc2C)O1,·,·,–,·,·,·,·,·
Cc1ccc(-c2cc(-c3ccc(C)cc3O)[nH]n2)cc1,–,·,–,–,–,?,·,·
CC(C)C#Cc1cnc2c(c1)C(=O)N([C@H](C)CO)C[C@H](C)[C@@H](CN(C)S(=O)(=O)c1cn(C)cn1)O2,·,·,–,·,·,·,·,·
CCOc1ccc2nc(N3CCCCCC3)sc2c1,–,–,–,–,–,–,·,·
C[C@H]1CN([C@@H](C)CO)S(=O)(=O)c2ccc(-c3cncnc3)cc2O[C@@H]1CN(C)Cc1cccnc1,·,·,–,·,·,·,·,·
COC/C=C/C1=CC2=CC(=O)C(C)(OC(=O)c3ccco3)C(=O)C2=CO1 (stereo not drawn),–,–,·,58,·,·,60,·
CCN(CC)CCNC(=O)c1ccc(NC(=O)C2CC(=O)N(c3ccc4c(c3)OCCO4)C2)cc1 (stereo not drawn),–,·,–,48,·,–,52,–
O=C(CSc1nccn1-c1ccccc1)NCc1ccc2c(c1)OCO2,–,–,–,–,–,–,·,·
CO[C@@H]1CN(C)C(=O)c2cc(NC(=O)C3CC3)ccc2OC[C@@H](C)N(CC2CCCC2)C[C@@H]1C,·,·,–,·,·,·,·,·
O=C(NC(Cc1ccccc1)c1nc2ccccc2[nH]1)C1CC(=O)N(c2ccc3c(c2)OCCO3)C1 (stereo not drawn),–,96,·,55,–,–,–,·
COCC(=O)N1[C@@H]2CN(C(=O)Nc3ccccc3F)c3ccccc3[C@@H]2[C@@H]1CO,·,·,–,·,·,·,·,·
C[C@H](CO)N1C[C@H](C)[C@@H](CN(C)C(=O)C2CCCCC2)Oc2ncc(Br)cc2C1=O,·,·,–,·,·,·,·,·
CC(C)C(NC(=O)c1ccccc1F)C(=O)NCc1ccc(F)cc1 (stereo not drawn),–,–,–,40,–,–,–,·
O=C(CSc1nnnn1-c1ccccc1)Nc1ccc(N2CCOCC2)c(Cl)c1,–,–,–,64,·,–,55,–
SMILES,APOBEC3G inh,PHOSPHO1 inh,esBAF inh,APOBEC3A inh,Wnt bcat act,MITF act,A3A conf,UDG A3A counter
CCOC(=O)C1Nc2ccc(C(=O)O)cc2C2C=CCC12 (stereo not drawn),–,–,–,81,–,–,89,–
O=C1c2ccccc2C(=O)N1Nc1ccccc1,–,–,·,–,·,–,·,·
CN(C[C@H](Cc1ccccc1)N(C[C@H](Cc1ccccc1)N(CCC(C)(C)C)N=O)N=O)N=O,–,–,–,98,–,–,–,–
C[C@@H]1CCCCO[C@@H](CN(C)C(=O)Nc2ccc3c(c2)OCO3)[C@@H](C)CN([C@H](C)CO)C(=O)c2cc(NC(=O)Nc3ccc(F)cc3)ccc2O1,·,·,–,·,·,·,·,·
C[N+](C)(C)CCCCCC(=O)/C=N/O,–,–,·,53,–,–,66,–
Cc1ccc(SCCC(=O)N2CCC(C(N)=O)CC2)cc1,–,–,–,–,–,–,·,·
Cc1c(C(=O)NCCCN2CCOCC2)sc2nc(-c3ccc(F)cc3)cn12,–,–,–,–,·,–,·,·
CCOCc1nnc(NC(=O)c2ccco2)s1,–,–,–,–,–,–,·,·
CCCN(C)C[C@H]1Oc2cc(C#Cc3ccccc3F)ccc2S(=O)(=O)N([C@H](C)CO)C[C@@H]1C,·,·,–,·,·,·,·,·
COCCNC(=O)C[C@H]1CC[C@H]2[C@H](COc3ccc(NS(=O)(=O)c4ccc(Cl)cc4)cc3C(=O)N2C)O1,·,·,–,·,·,·,·,·
Cc1ccccc1CSCC(=O)Nc1ccccc1Br,–,–,–,72,–,–,–,·
COC(=O)C[C@@H]1CC[C@H]2[C@H](COc3ccc(NC(=O)NCc4ccccc4)cc3C(=O)N2C)O1,·,·,–,·,·,·,·,·
O=C(CCNC(=O)c1ccc([N+](=O)[O-])cc1)Nc1nccs1,–,–,–,47,–,–,–,·
COc1ccc(OC)c(NS(=O)(=O)c2cccs2)c1,–,–,–,62,·,–,–,–
COc1ccc(N2CC(C(=O)Nc3nnc(SCC(=O)NC(C)(C)C)s3)CC2=O)cc1 (stereo not drawn),–,–,·,48,–,–,–,·
N/C(=N/OC(=O)c1cccc([N+](=O)[O-])c1)c1cccc([N+](=O)[O-])c1,–,–,·,47,–,–,–,–
CCN1CCN(c2ccc(S(=O)(=O)N3CCCCC3)cc2NC(=O)COc2ccc(F)cc2Cl)CC1,–,–,–,56,–,–,53,–
CCn1c(/C=C/c2cc[n+](C)cc2)nc2ccccc21,–,–,–,53,–,–,47,·
O=C(O)C1CCCCC1C(=O)Nc1cccc(Br)c1 (stereo not drawn),–,·,–,94,–,–,91,·
Cc1ccc(N(Cc2cc3cccc(C)c3[nH]c2=O)S(=O)(=O)c2ccccc2)c(C)c1,–,–,–,54,·,–,67,–
CSc1cccc(N2CC(C(=O)Nc3cccc(S(=O)(=O)N4CCCC4)c3)CC2=O)c1 (stereo not drawn),–,·,·,56,–,–,–,·
